HT1080-NT tox: kills 2HG-producing HT-1080-NT fibrosarcoma cells. AID 686970. HT-1080-NT fibrosarcoma viability, CellTiter-Glo ATP luminescence, 48 h. Potency, µM (highest dose often 46.1 µM), for the others: at the top dose activity, negative = less viability, hits mostly cytotoxic. hit rate 1.6% among 360,000;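 further: NT is the 2HG producing partner of a matched IDH1 knockdown line; potency means the concentration at half of the fitted maximal effect; 0% = DMSO-treated cells and -100% = media-only wells without cells; nearly all actives have a fitted effect of over 55% in size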
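Viability of the 2HG-overproducing fibrosarcoma line after 48 hours of compound exposure at 37 degrees C was determined by luminescence with CellTiter-Glo, and concentration-effect curves were then fitted and categorized.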
TDP1 cell CPT: DT40-hTDP1 cell growth loss with CPT; chicken DT40 Tdp1-/-;hTDP1 cells + 20 nM CPT, ATP luminescence, 48 h; Potency, µM (highest dose often 46.2 µM), for the others: top-dose activity change, negative = growth inhibition, hits mostly inhibitors; hit rate 12% among 420,000; further: potency means the concentration at half of the fitted maximal effect; nearly all actives have a fitted effect of over 55% in size
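Chicken DT40 Tdp1-/- cells stably complemented with human TDP1 were seeded at 400 cells/well in medium containing 20 nM camptothecin, exposed to pin-transferred compounds, and grown at 37 °C for at least 48 hr. Viability was read as ATP luminescence.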
HT1080 IDH1KD tx: kills HT-1080 cells with IDH1 knockdown | HT-1080 IDH1 knockdown viability, ATP luminescence, 48 h | AID 686971 | hit rate 2% among 360,000 | Potency, µM (series often up to 46.1 µM), for the others: at the top dose activity, negative = toxicity, usual class: cytotoxic;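 further: potency means the concentration at half of the fitted maximal effect; 0% = DMSO wells and -100% = cell-free medium wells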
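Cytotoxicity counter-line: IDH1KD HT-1080, 48 h, CellTiter-Glo. Curves classed by r2, magnitude and activity.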
IL1B secr inh: inflammasome signaling inhibition, IL-1 beta readout; THP-1 LPS/ATP IL-1B secretion, AlphaLISA, 16 h; hits give low values; activity change, % at 57.5 µM; hit rate 4.7% among 360,000; AID 743279; in the data active means activity change below about -50%; inconclusive means mostly about -30% to -49%
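THP-1 cells pretreated 1 hr with compounds (up to 57.5 uM final), then stimulated with LPS (250 ng/mL final) plus ATP (1.25 mM final); secreted IL-1B measured by AlphaLISA after 16 hr, decreased signal indicating inhibition.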
DT40 TDP1 no CPT: qHTS for Inhibitors of human tyrosyl-DNA phosphodiesterase 1 (TDP1): qHTS in cells in absence of CPT; AID 686978, 2013; Potency, µM (top dose mostly 46.2 µM), without a hit: top-dose activity change, negative = growth inhibition, hits mostly inhibitors; hit rate 15% among 420,000; DT40 Tdp1-/- hTDP1 cells, no CPT, ATP luminescence, 48 h; further: potency means the concentration at half of the fitted maximal effect; nearly all actives have a fitted effect of over 55% in size
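Luminescent ATP content (CellTiter-Glo) served as the growth readout. Knockout chicken DT40 cells expressing human TDP1 were exposed to compounds without camptothecin for a minimum 48 hr at 37 °C.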
ALOX12 inh: blocks human arachidonate 12S-lipoxygenase; Potency, µM (doses to about 108 µM), for inactives: at the top dose activity change, negative = inhibition, usual class: inhibitors; hit rate 1.1% among 580,000; P18054; purified 12hLO, xylenol orange hydroperoxide absorbance; further: potency means the concentration at half of the fitted maximal effect
Target sequence (P18054 whole entry, looked up): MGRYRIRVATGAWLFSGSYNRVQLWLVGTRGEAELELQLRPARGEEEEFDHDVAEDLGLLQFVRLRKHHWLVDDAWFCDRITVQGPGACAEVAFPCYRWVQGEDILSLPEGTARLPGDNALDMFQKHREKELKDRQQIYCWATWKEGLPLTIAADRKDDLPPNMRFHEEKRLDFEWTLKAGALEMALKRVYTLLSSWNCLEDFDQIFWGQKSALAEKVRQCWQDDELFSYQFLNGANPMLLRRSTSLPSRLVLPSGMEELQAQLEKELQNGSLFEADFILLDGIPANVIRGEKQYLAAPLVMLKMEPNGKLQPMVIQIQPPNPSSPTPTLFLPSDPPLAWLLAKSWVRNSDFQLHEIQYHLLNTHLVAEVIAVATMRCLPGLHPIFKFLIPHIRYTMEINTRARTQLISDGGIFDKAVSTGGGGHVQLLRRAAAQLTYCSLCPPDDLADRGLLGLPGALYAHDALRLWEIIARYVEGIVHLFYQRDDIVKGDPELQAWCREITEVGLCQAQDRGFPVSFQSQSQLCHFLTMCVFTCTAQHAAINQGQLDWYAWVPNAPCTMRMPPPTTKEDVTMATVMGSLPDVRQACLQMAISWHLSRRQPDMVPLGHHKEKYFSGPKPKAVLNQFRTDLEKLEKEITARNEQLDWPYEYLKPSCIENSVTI
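Purified human 12hLO (150 nM final) in 25 mM Hepes, 0.01% Triton X-100, pH 7.0 was preincubated 15 min at room temperature with compound. Then 40 uM arachidonic acid was added, 30 min. Hydroperoxide was read by Fe-XO absorbance ratio 573/405 nm.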
* marks the source's active call; other numbers are inactive results; ? = inconclusive; / = no result shown; [ ] = remark or other dose. Many of the other results were omitted from the sample, so hits are more common in it than they were. Unless noted, the call rests on the fitted dose curve; in most records, active means well fitted curve in the direction sought with a large enough effect; inconclusive means small, poorly fitted or top-dose-only effect, or another doubt; inactive means no such curve, though single readings can be large; an effect the other way counts as inactive or inconclusive. Unless noted, on the % scale 0 is the no-effect control and ±100 the full control effect.

SMILES | HT1080-NT tox | TDP1 cell CPT | HT1080 IDH1KD tx | IL1B secr inh | DT40 TDP1 no CPT | ALOX12 inh
CC1=CC(=O)C2=C(C)C[C@H](O)[C@@H]3[C@H](OC(=O)[C@H]3C)[C@@H]12 | 16% | 6% | 1% | -79* | 16% | -8%
O=C1NC(=O)C(=Cc2ccc(SC3CCCCC3)o2)C(=O)N1 | ? | 16µM* | ? | ? | ? | 22µM*
Cn1nc(-c2ccc(OCC(=O)N3CCN(Cc4ccccc4)CC3)cc2)c2ccccc2c1=O | -4% | 13µM* | -14% | 5 | 6.5µM* | ?
C=CCON=C(C[C@H]1O[C@@H]2O[C@]3(C)CC[C@@H]4[C@H](C)CC[C@@H]([C@H]1C)[C@@]24OO3)[C@H]1O[C@@H]2O[C@]3(C)CC[C@H]4[C@H](C)CC[C@@H]([C@@H]1C)[C@@]24OO3 | / | / | / | / | / | -30%[57.4 µM]
O=c1c2ccccc2nc(/C=C/c2ccc(O)cc2)n1-c1ccccc1O | -10% | ? | -18% | ? | ? | ?
COc1ccc(-c2cn(C[C@H]3C[C@@H]4CCN3C[C@@H]4C(=O)NC(C)C)nn2)cc1 | / | / | / | / | / | 20%[176 µM]
N#CC(C#N)=Cc1cccn1-c1ccc(Br)cc1 | / | / | / | / | / | -25%
CCCc1nc(SCC(=O)N2CCc3ccccc3C2)c2ccccc2n1 | ? | ? | ? | -72* | ? | -17%[57.4 µM]
O=[N+]([O-])c1oc2ccc3ccccc3c2c1CCO | ? | 0.41µM* | ? | 32 | 0.52µM* | ?
CN(C)C(Cc1ccccc1)C(=O)c1ccc(-c2ccccc2)cc1 (stereo not drawn) | -4% | ? | -14% | -21 | ? | -21%
Cn1cccc1/C=C1/C(=O)NC(=O)N(Cc2ccccc2)C1=O | -17% | 4.6µM* | ? | -22 | 2.3µM* | -20%
Cc1cc(OC(=O)c2ccco2)c2c3c(c(=O)oc2c1)CCC3 | 0% | ? | 0% | 0 | 23µM* | 7%
c1ccc(N2CCN(c3ccccc3)CC2)cc1 | / | 10% | / | / | -16% | /
C=CCn1c(O)c(C(CC)=NCCc2c[nH]c3ccccc23)c(=O)[nH]c1=O | ? | ? | ? | 33 | 16µM* | 113%
CN(C(=O)CCN1C(=O)/C(=C/c2ccc(F)cc2)SC1=S)C1CCS(=O)(=O)C1 (stereo not drawn) | 12% | 21µM* | 3% | -23 | 21µM* | -12%
CCC(c1nnnn1C1CCCC1)N1CCC2(CC1)C(=O)NCN2c1ccccc1 (stereo not drawn) | 16% | ? | 4% | -15 | -24% | -9%
CC1(C)Cc2c(c(N3CCOCC3)nc3snc(N)c23)CO1 | 11µM* | 2.8µM* | 20µM* | -108* | 2.5µM* | 68%
O=C(COc1ccc(Br)cc1)N1CCN(Cc2ccc3c(c2)OCO3)CC1 | 0% | ? | -14% | -60* | -13% | ?
COC(=O)c1ccc(Cl)cc1NC(=O)N(Cc1ccc(C)o1)C1CCN(Cc2ccccc2)CC1 | / | / | / | / | / | -24%
O=C1NC(=S)NC(=O)C1=Cc1ccc(Br)s1 | ? | 10µM* | ? | -100* | 9.2µM* | 16µM*
CCOC(=O)c1c(-n2c(C)cc(C=C3C(=O)NC(=O)NC3=O)c2C)sc2c1CCCC2 | 9% | ? | 0% | -15 | 18µM* | -20%
CCCCCN1C(=O)c2cc(OC)ccc2[C@@]2(C(=O)OCC)Cc3cc(Cl)ccc3[C@@H]12 | 2.9µM* | 3.3µM* | 4.1µM* | / | 2.9µM* | ?
CCOC(=O)[C@]12Cc3ccccc3[C@H]1N(Cc1ccccc1)C(=O)c1cc(OC)ccc12 | ? | ? | ? | -13 | 18µM* | 0%
Cc1c(C(=O)NCc2nccs2)cnn1-c1ncc2c(n1)-c1ccccc1CC2 | / | 9.2µM* | / | / | 21µM* | -3%
O=C(NCc1ccccc1)N1CCc2c(sc3c2CCCC3)C1c1ccccc1 (stereo not drawn) | / | ? | / | / | 16µM* | -9%
SMILES | HT1080-NT tox | TDP1 cell CPT | HT1080 IDH1KD tx | IL1B secr inh | DT40 TDP1 no CPT | ALOX12 inh
COc1ccccc1-n1c(/C=C/c2ccccc2)nc2ccccc2c1=O | / | ? | / | / | 26µM* | -1%
O=C(Oc1ccccc1)N1CCC[C@@]2(CCN(Cc3nccs3)C2)C1 | / | -2% | / | / | -25% | ?
CCC[C@H](N[C@@H](CCC)[C@H](O)c1ccccc1)[C@H](O)c1ccccc1 | -18% | 26µM* | -19% | -58* | 23µM* | 8%
CC(C)(C)c1cc(O)ccc1O | / | 1.7µM* | / | / | 1.2µM* | ?
CCOC(=O)[C@]12Cc3cc(Cl)ccc3[C@H]1N(Cc1ccccc1)C(=O)c1cc(OC)ccc12 | 15µM* | 4.6µM* | 13µM* | -113* | 5.8µM* | ?
Cc1ccc(/C(CSc2nccn2-c2ncc(C(F)(F)F)cc2Cl)=N\O)cc1 | -10% | ? | -14% | 1 | 18µM* | ?
O=C(CF)N(O)c1ccc(C=Cc2ccccc2)cc1 | -22% | 0.13µM* | ? | -28 | 0.026µM* | -3%
CC(C)C12CN3CCN(CC(C3)C1=O)C2 | / | / | / | / | / | -2%
Cc1ccccc1O | 0% | 14% | 3% | -5 | 1% | 6%
COC(=O)[C@@]1(C)CC[C@]2(C)CC[C@@]3(C)C(=CC(=O)C4[C@@]5(C)CC[C@H](O)C(C)(C)[C@@H]5CC[C@]43C)[C@H]2C1 (stereo partly drawn) | 12% | -28% | 6% | 6 | ? | 18%
CC(C)Oc1ccc(C(=O)N2CCC3(CC2)c2nccn2-c2ccccc2CN3C)cc1 | / | / | / | / | / | 19%
O=C1NCN(c2ccccc2)C12CCN(C(c1ccccc1)c1nnnn1-c1ccc3c(c1)OCCO3)CC2 (stereo not drawn) | ? | ? | ? | 0 | ? | -15%
Clc1ccccc1CNCCc1c[nH]c2ccccc12 | 5% | -24% | 4% | -7 | ? | -7%
COc1ccc(-c2nc(CSCC(=O)N3CCC4(CC3)OCCO4)c(C)o2)cc1OC | -4% | -28% | -12% | 19 | -23% | -24%
Cc1cccc(NC(=O)c2cc3c(=O)n4ccccc4nc3n2C)c1C | / | 0.92µM* | / | / | 0.65µM* | -11%
CC(C)(C)OC(=O)COc1cc(OCC(=O)OC(C)(C)C)c2c(=O)cc(-c3ccccc3)oc2c1 | ? | ? | ? | -67* | 18µM* | -12%
COc1cc(C2c3cc4c(cc3C(OC(C)=O)[C@H]3COC(=O)C23)OCO4)cc(OC)c1OC (stereo partly drawn) | / | 1µM* | / | / | 0.033µM* | /
